Data reported in PubChem BioAssay AID430 (Sanford-Burnham Center for Chemical Genomics, 2006).
Out of some 63,000 compounds screened, about 1,100 (1.7%) were called active. For the sample, actives were picked, then their nearest neighbours and some compounds at random. Entries with a potency or affinity are not part of this list. Unmarked numbers belong to inactive results. Cut-off read from the data, not from the text of the source: active = cytotoxicity above about 50%; inactive = the rest.

Assay: cytotoxicity in HPDE-C7 cells, cell-based, fluorescence, HTS (AID 430);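 note: cells exposed to compound for 48 hours before viability readout; 0% = vehicle and 100% = reference cytotoxic drug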
Conditions: HPDE-C7 pancreatic duct cells viability, at 10 µM, hits give high values

Structure (SMILES)	cytotoxicity
CC1(C)OC(=O)C(=CNc2cccc(C(=O)O)c2)C(=O)O1	-20.6%
O=C(Cc1ccc2c(c1)OCCO2)c1c(O)cc(O)cc1O	60.9% (active)
CC(=O)N1CCN(S(=O)(=O)c2ccc(C)cc2)C1C(C)C (centres undefined)	11%
CCN1C(=O)c2cccc3c(NC(=O)c4ccc5c(c4)OCCO5)ccc1c23	84.7% (active)
O=C(c1ccc(Br)o1)N1CCN(Cc2ccc3c(c2)OCO3)CC1	-8.7%
CCOc1ccc(CCNC(=O)CCN2C(=O)COc3ccccc32)cc1OCC	-19.6%
CCCN(C(=O)CSc1nnc(-c2ccoc2C)n1N)C1CCS(=O)(=O)C1 (centres undefined)	6.4%
Cc1ccc(C)c(N2CCN(C(=O)c3ccc(NS(=O)(=O)c4c(C)noc4C)cc3)CC2)c1	41.2%
Cc1ccc(S(=O)(=O)NCCCN2CCOCC2)cc1C	-25%
CC1(C)Cc2c(sc3c2c(=N)n(Cc2ccco2)c(=O)n3CC(=O)Nc2ccc(Cl)cc2)CO1	51.5% (active)
CCN1CCc2c(C#N)c(N3CCCCC3)nc(NCc3ccccc3)c2C1	30.7%
O=C(O)CCCNc1cc(N2CCC3(CC2)OCCO3)c2noc3c2c1C(=O)c1ccccc1-3	34.7%
Cc1cccc(N2CCN(C(=O)C3CCCN(S(=O)(=O)c4c(C)noc4C)C3)CC2)c1C (centres undefined)	-2%
COC(=O)c1c(C)nn(-c2ccccc2)c1N	4.7%
CC[C@H](C)C(=O)O[C@H]1C[C@@H](C)C=C2C=C[C@H](C)[C@H](CC[C@@H]3C[C@@H](O)CC(=O)O3)[C@H]21	57.6% (active)
C=C(C)COc1ccc(-c2ncncc2Oc2ccc(OC)cc2)c(O)c1	1.9%
COc1ccccc1Oc1cc(C#N)c(C#N)cc1-n1nnc2ccccc21	-8.8%
Cc1ccc(Cl)cc1N1CCN(C(=O)C2CCN(c3nnc(-n4cccc4)s3)CC2)CC1	43.7%
Cc1ccc(S(=O)(=O)Nc2ccc3c(c2)nc2n3CCN(Cc3ccccc3)C2)cc1	10.2%
CSc1ncc(Cl)c(C(=O)Nc2ccc(S(=O)(=O)N3CCOCC3)cc2)n1	7.9%
CC1(C)CC(=O)C=C(Nc2ccccc2F)C1	1.2%
COc1ccccc1NC(=O)CN(c1ccc(C)cc1)S(=O)(=O)c1c(C)n[nH]c1C	4.4%

Structure (SMILES)	cytotoxicity
CCCCCC(=O)Nc1ccc2oc(-c3cncc(Br)c3)nc2c1	-3.1%
O=C(N1CCOCC1)N1CCN(c2ccccn2)CC1	-15.7%
COc1ccc2cc3c(N)c(C(=O)NCc4ccco4)sc3nc2c1	-0.3%
O=C(Nc1ccc(CN2CCCCC2)cc1)c1ccc(Br)o1	-14.9%
CCCCOc1ccccc1NC(=O)CC1Nc2ccccc2NC1=O (centres undefined)	-9.1%
O=C1CC(c2cccc(Cl)c2)Cc2nc(N3CCN(c4ccccc4)CC3)ncc21 (centres undefined)	51.4% (active)
CCCCCSc1nc(N2CCOCC2)c2c(c1C#N)CC(C)(C)OC2	1.7%
O=C(c1ccccc1)c1coc2ccc(O)c(Cl)c12	-4.8%
CC1=C(C(=O)Nc2ccccc2)C(c2ccco2)C(C#N)=C(SCC(=O)OC(C)C)N1 (centres undefined)	42.1%
Cc1nnc2n1N=CC=C(c1ccccc1)S2	57.5% (active)
Cn1ccnc1Sc1nnnn1-c1ccccc1	-14.7%
CCS(=O)(=O)C(=C(Nc1ccc(OC)cc1)Nc1ccc(OC)cc1)S(=O)(=O)CC	-21.8%
COc1cc(-c2csc(C)n2)ccc1O	-29.1%
CCc1nc2sc3c(c2c(=O)n1N)CCC3	1.2%
CCOC(=O)c1c(CN2CCCCC2)n(C)c2cc(Br)c(OC)cc12	8.3%
C(=C\c1ccccc1)/CN1CCN(C(c2ccccc2)c2ccccc2)CC1	13%
CCOc1ccc(NS(=O)(=O)c2ccc(NS(C)(=O)=O)cc2)cc1	-4.7%
CC(c1ccco1)N(C(=O)CSc1ccc(Br)cc1)c1ccccn1 (centres undefined)	9.1%
Cc1nn(C(C)(C)C)c(OC(=O)c2cccs2)c1S(=O)(=O)c1ccccc1	54.2% (active)
Nn1c(SCC(=O)NCc2ccccc2)nnc1C1CC1	6.6%
N#Cc1c(N2CCN(C(=O)c3ccco3)CC2)nc(-c2ccccc2)c2c1CCCC2	9.1%
Cc1cc(C)cc(N2CCCn3c2nc2c3c(=O)n(CCN3CCOCC3)c(=O)n2C)c1	-6.7%

Structure (SMILES)	cytotoxicity
C=CCN(CC=C)c1nc2ccccc2nc1C(C#N)C(=O)OCCOC (centres undefined)	1.9%
O=C1c2ccccc2NC(c2ccc(F)cc2)N1Cc1ccco1 (centres undefined)	1.1%
CC1=C(C(=O)OCc2ccccc2)C(c2ccco2)C2=C(CC(C)(C)CC2=O)N1 (centres undefined)	22.7%
O=C(COc1cnc2ccccc2n1)NCCC1=CCCCC1	-1.1%
CCCCN(CC)S(=O)(=O)c1ccc(C(=O)Nc2nnc(-c3ccccc3Cl)o2)cc1	59.8% (active)
CCc1nc(Nc2ccncc2)c2oc3ccccc3c2n1	67.4% (active)
OCC(CO)(CO)N=Cc1cc(Br)ccc1O	8.1%
COc1ccc(OC)c(Nc2nc(-c3ccc(O)c(O)c3)cs2)c1	67.2% (active)
CCOCCOC(=O)COc1ccc(N2C(=O)c3ccccc3C2=O)cc1	-18.5%
Cc1ccc2c(c1)nnn2C1CCN(CC(=O)Nc2ccccc2N2CCOCC2)CC1	11%
C/C(CC(O)c1ccc2ccccc2n1)=N/O (centres undefined)	0.7%
Cc1ccc(-n2c(SCC(N)=O)nnc2-c2cccnc2)c(C)c1	-1.8%
COCc1cc(C)nc(SCC(=O)NCc2ccco2)c1C#N	1.9%
CCOC(=O)C1CCCN(C(=O)CN2CCN(Cc3ccc(Cl)cc3)C2=O)C1 (centres undefined)	-28.3%
Cc1c(C(=O)Nc2ccc(F)cc2)oc2ccc(S(=O)(=O)N3CCC4(CC3)OCCO4)cc12	11.5%
CC(C)c1nc(SCc2c(F)cccc2Cl)c2c(=O)n(C)c(=O)n(C)c2n1	77.1% (active)
CCCCOC(=O)n1c(=O)oc2cc(S(=O)(=O)N3CCCCC3)ccc21	4.7%
Cc1nn(-c2ccccc2)c2c1C(c1ccco1)C(C#N)=C(N)O2 (centres undefined)	11.5%
Cc1cc(N2CCN(C(=O)c3ccco3)CC2)n2nc(C)nc2n1	3%
Cc1ccc(C(=O)CSC2=C(C#N)C(c3ccco3)CC(=O)N2)c(C)c1 (centres undefined)	-3%
